The other results are listed elsewhere or left out. No count for the full screen is at hand.
Biological target: furin, P09958
Test: furin cleavage Z-score vs untreated control; higher = more cleavage, active = 3.5 or more, inactive = 1 or less, 8 variable residues between constant flanks
In short: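 Read counts from sequencing released DNA gave abundance for each bead-bound 8-mer peptide–cDNA fusion cut by purified furin over 7.5, 15 or 30 min. The cleavage Z-score compares log counts with furin-free reactions after lowess adjustment and median absolute deviation scaling.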
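Note: purified furin at 1:10 enzyme:substrate in 50 mM HEPES pH 7.5.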

Chain of furin, P09958 (P09958 whole entry): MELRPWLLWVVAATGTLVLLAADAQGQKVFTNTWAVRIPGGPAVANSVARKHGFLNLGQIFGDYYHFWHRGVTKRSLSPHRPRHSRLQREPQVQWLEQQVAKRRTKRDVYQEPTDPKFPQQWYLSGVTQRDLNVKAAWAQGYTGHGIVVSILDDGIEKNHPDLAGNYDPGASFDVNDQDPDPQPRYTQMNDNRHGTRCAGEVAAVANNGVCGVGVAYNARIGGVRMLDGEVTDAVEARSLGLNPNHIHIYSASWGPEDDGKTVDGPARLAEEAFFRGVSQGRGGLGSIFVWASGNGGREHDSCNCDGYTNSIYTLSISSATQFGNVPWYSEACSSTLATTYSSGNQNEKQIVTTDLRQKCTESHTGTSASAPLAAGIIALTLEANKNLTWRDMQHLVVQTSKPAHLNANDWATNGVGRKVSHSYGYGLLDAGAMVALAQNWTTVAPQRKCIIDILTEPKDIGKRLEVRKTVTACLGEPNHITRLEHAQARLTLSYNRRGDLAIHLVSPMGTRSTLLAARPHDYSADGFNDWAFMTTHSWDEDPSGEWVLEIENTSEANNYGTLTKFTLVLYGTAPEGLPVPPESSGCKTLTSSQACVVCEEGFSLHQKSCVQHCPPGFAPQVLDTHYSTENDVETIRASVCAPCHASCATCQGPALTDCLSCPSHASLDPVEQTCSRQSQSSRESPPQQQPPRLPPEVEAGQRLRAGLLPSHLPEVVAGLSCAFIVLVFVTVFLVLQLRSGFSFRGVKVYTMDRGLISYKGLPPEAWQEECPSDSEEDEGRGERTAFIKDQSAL

Sequence | furin cleavage Z-score (7.5 min) | furin cleavage Z-score (15 min) | furin cleavage Z-score (30 min)
CANDCPNSSIAGNASASA [HC263] | 0.567 (inactive) | 0.0331 (inactive) | -0.164 (inactive)
CARNKREDRTAGNASASA [FS-2727] | 11.9 (active) | 12.6 (active) | 8.05 (active)
CAREKKVTRTAGNASASA [FS-2914] | -1.91 (inactive) | -0.133 (inactive) | 0.367 (inactive)
CAREKRKNRTAGNASASA [FS-1888] | 0.751 (inactive) | 1.62 | -0.32 (inactive)
CARVLRENGKAGNASASA [FS-3119] | 0.679 (inactive) | -0.235 (inactive) | 0.807 (inactive)
CARNKRESGKAGNASASA [FS-1757] | 8.44 (active) | 9.42 (active) | 7.75 (active)
CATAILSSLTAGNASASA [HC1133] | -0.0959 (inactive) | 1.64 | 1.05
CALDMIAGAHAGNASASA [HC333] | -0.265 (inactive) | -1.79 (inactive) | 0.6 (inactive)
CAVVCHSMSYAGNASASA [HC89] | -0.697 (inactive) | -0.997 (inactive) | -0.52 (inactive)
CACEVLSDFKAGNASASA [HC1153] | -1.16 (inactive) | -1.03 (inactive) | 0.3 (inactive)
CADTTIMAKNAGNASASA [HC1438] | 1.51 | -0.0215 (inactive) | 0.93 (inactive)
CADNKRMARNAGNASASA [FS-984] | 5.12 (active) | 6.32 (active) | 6.33 (active)
CANGFRHARNAGNASASA [FS-466] | -0.528 (inactive) | -0.454 (inactive) | -0.259 (inactive)
CAAASRLARGAGNASASA [FS-211] | 0.553 (inactive) | 1.11 | 0.636 (inactive)
CAPNSRLARNAGNASASA [FS-475] | 6.58 (active) | 6.13 (active) | 6.41 (active)
CARVKRSPGLAGNASASA [FS-2387] | 10.4 (active) | 10.3 (active) | 9.1 (active)
CARNKKDVNLAGNASASA [FS-2726] | 0.881 (inactive) | 0.588 (inactive) | 0.399 (inactive)
CASKKRSNGLAGNASASA [FS-3136] | -1.83 (inactive) | 0.376 (inactive) | 2.11
CARLYRSLGEAGNASASA [FS-2045] | 1.86 | 4.55 (active) | 4.61 (active)
CARELRQLMEAGNASASA [FS-2916] | 0.168 (inactive) | -0.988 (inactive) | -1.36 (inactive)
CAQVRNSTGLAGNASASA [HC257] | -0.176 (inactive) | 1.49 | 0.103 (inactive)
CARLGAVQNEAGNASASA [HC974] | -1.44 (inactive) | -1.09 (inactive) | -2.56 (inactive)
CARVKRVLMGAGNASASA [FS-2618] | -0.934 (inactive) | -0.615 (inactive) | -0.629 (inactive)
CARVKRSLGEAGNASASA [FS-1977] | 10.7 (active) | 12.6 (active) | 9.34 (active)
CARVKRDLVLAGNASASA [FS-2317] | 8.24 (active) | 11 (active) | 9.42 (active)
CADIWDWICEAGNASASA [HC1150] | -0.513 (inactive) | -0.19 (inactive) | -1.62 (inactive)
CAEVVTFTWVAGNASASA [HC146] | -0.177 (inactive) | -1.31 (inactive) | -0.383 (inactive)
CAYGFQYSPGAGNASASA [HC1466] | -1.04 (inactive) | 0.304 (inactive) | -1.02 (inactive)
